In the supplement of paper PMC12494721:
Structures can show the parent of a compound that is named as a salt.

Tests used:
Settings in all cases: incubation time: 27 h, anaerobic, 37 °C;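 for the amine columns active = adjusted P below 0.05 in both replicates with a change the same way and a mean fold change under 0.8 or over 1.25; inactive = the rest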
[1] = tested on: Clostridium sporogenes DSM 1664; experiment: growth (OD595) fold change vs plate DMSO controls (fold change (ratio)); higher = more growth
Procedure, shortened: (§1)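 The reported measure is growth: the fold change against the median of DMSO controls on the plate. Absorbance at 595 nm from anaerobic 96-well mGAM cultures grown for 27 h at 37 °C was blank-subtracted, corrected for background with 20 µM compound solutions in water, and converted to OD with a calibration factor of 5. Fold changes above 1.5 appear as NA, and values are the mean of 2 biological replicates.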

[2] = tested on: Escherichia coli IAI1; experiment: as above
Procedure, shortened: as §1

[3] = tested on: Klebsiella aerogenes DSM 30053; experiment: as above
Procedure, shortened: as §1

[4] = tested on: Ruminococcus gnavus DSM 108212; experiment: as above
Procedure, shortened: as §1

[5] = tested on: Klebsiella aerogenes DSM 30053; experiment: fold change of Histamine concentration vs plate DMSO controls (fold change (ratio)); higher = more amine produced, active = hit call of the paper (significant change in both replicates, either direction)
Procedure, shortened: (§2)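 Each value is the fold change relative to DMSO-only wells on the same plate. Four gut bacterial strains were grown anaerobically in mGAM at 37 °C for 27 h in 80 µL wells, starting at OD 0.1 before a 1:1 dilution, with compounds at 20 µM final (sweeteners 50 µM). Whole cultures were extracted with cold acetonitrile/methanol containing 0.1% formic acid, centrifuged, and amines were quantified by LC–triple-quadrupole MS (dynamic MRM) against external calibration curves with within-batch drift correction. Values are means of 2 biological replicates.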

[6] = tested on: Clostridium sporogenes DSM 1664; experiment: fold change of Tryptamine concentration vs plate DMSO controls (fold change (ratio)); higher = more amine produced, active = hit call of the paper (significant change in both replicates, either direction)
Procedure, shortened: as §2

[7] = tested on: Ruminococcus gnavus DSM 108212; experiment: as above
Procedure, shortened: as §2

[8] = tested on: Escherichia coli IAI1; experiment: fold change of Putrescine concentration vs plate DMSO controls (fold change (ratio)); higher = more amine produced, active = hit call of the paper (significant change in both replicates, either direction)
Procedure, shortened: as §2

[9] = tested on: Klebsiella aerogenes DSM 30053; experiment: as above
Procedure, shortened: as §2

[10] = tested on: Escherichia coli IAI1; experiment: fold change of Cadaverine concentration vs plate DMSO controls (fold change (ratio)); higher = more amine produced, active = hit call of the paper (significant change in both replicates, either direction)
Procedure, shortened: as §2

[11] = tested on: Klebsiella aerogenes DSM 30053; experiment: as above
Procedure, shortened: as §2

[12] = tested on: Ruminococcus gnavus DSM 108212; experiment: fold change of 2-Phenylethylamine concentration vs plate DMSO controls (fold change (ratio)); higher = more amine produced, active = hit call of the paper (significant change in both replicates, either direction)
Procedure, shortened: as §2

| Compound | growth [1] | growth [2] | growth [3] | growth [4] | fold change of Histamine concentration [5] | fold change of Tryptamine concentration [6] | fold change of Tryptamine concentration [7] | fold change of Putrescine concentration [8] | fold change of Putrescine concentration [9] | fold change of Cadaverine concentration [10] | fold change of Cadaverine concentration [11] | fold change of 2-Phenylethylamine concentration [12] |
| --- | --- | --- | --- | --- | --- | --- | --- | --- | --- | --- | --- | --- |
| C/C(=C\C(=O)OCCCCCCCCC(=O)O)C[C@@H]1OC[C@H](C[C@@H]2O[C@H]2[C@@H](C)[C@H](C)O)[C@@H](O)[C@H]1O [Mupirocin] (20 µM) | 0.909 | 0.423 | 0.631 | 0.934 | 0.384 (active) | 0.968 (inactive) | 1.04 (inactive) | 0.182 (active) | 0.7 (active) | 0.209 (active) | 0.763 (active) | 0.957 (inactive) |
| C[C@@H]1C[C@H]2[C@@H]3C[C@H](F)C4=CC(=O)C=C[C@]4(C)[C@@]3(F)[C@@H](O)C[C@]2(C)[C@@]1(O)C(=O)COC(=O)C(C)(C)C [Flumethasone pivalate] (20 µM) | 0.889 | 0.954 | 1 | 0.811 | 1.04 (inactive) | 1 (inactive) | 1.04 (inactive) | 1 (inactive) | 0.998 (inactive) | 1.02 (inactive) | 0.984 (inactive) | 1.05 (inactive) |
| CC[C@@]1(O)C(=O)OCc2c1cc1n(c2=O)Cc2cc3c(CN(C)C)c(O)ccc3nc2-1 [Topotecan] (20 µM) | 1.08 | 1.03 | 0.991 | 0.99 | 1.1 (inactive) | 0.992 (inactive) | 0.998 (inactive) | 1.01 (inactive) | 0.994 (inactive) | 0.961 (inactive) | 1 (inactive) | 1.01 (inactive) |
| COc1cc(Nc2c(C#N)cnc3cc(OCCCN4CCN(C)CC4)c(OC)cc23)c(Cl)cc1Cl [Bosutinib] (20 µM) | 0.991 | 0.99 | 1.05 | 1.16 | 0.973 (inactive) | 0.96 (inactive) | 0.942 (inactive) | 1.02 (inactive) | 1 (inactive) | 1.02 (inactive) | 1.01 (inactive) | 0.989 (inactive) |
| C=C1CC[C@H](O)C/C1=C/C=C1\CCC[C@]2(C)[C@@H]([C@H](C)CCCC(C)C)CC[C@@H]12 [Cholecalciferol] (20 µM) | 0.913 | 0.971 | 0.962 | 1.05 | 1.08 (inactive) | 0.975 (inactive) | 1.03 (inactive) | 0.96 (inactive) | 1.01 (inactive) | 0.984 (inactive) | 1.07 (inactive) | 1.13 (inactive) |
| Nc1cccc2c1C(=O)N(C1CCC(=O)NC1=O)C2=O (stereo not drawn) [Pomalidomide] (20 µM) | 1.09 | 1.02 | 1.02 | 1.04 | 1.13 (inactive) | 1.12 (inactive) | 1.03 (inactive) | 0.938 (inactive) | 1.04 (inactive) | 0.954 (inactive) | 1.03 (inactive) | 1.07 (inactive) |
| CCN(CC)C(=O)c1cccnc1 [Nikethamide] (20 µM) | 1.07 | 1.01 | 0.998 | 1.13 | 1.02 (inactive) | 1.05 (inactive) | 1.05 (inactive) | 1.06 (inactive) | 1 (inactive) | 1.08 (inactive) | 0.993 (inactive) | 1.08 (inactive) |
| CCN(CCCc1ccccc1)CCCc1ccccc1 [Alverine citrate salt] (20 µM) | 0.998 | 1.01 | 1.11 | 0.708 | 0.972 (inactive) | 1.03 (inactive) | 0.74 (active) | 0.895 (inactive) | 1.02 (inactive) | 1.29 (active) | 1.02 (inactive) | 0.782 (inactive) |
| CNCCCN1c2ccccc2CCc2ccccc21 [Desipramine hydrochloride] (20 µM) | 0.96 | 1.09 | 0.971 | 1.12 | 1.06 (inactive) | 0.982 (inactive) | 0.946 (inactive) | 1.01 (inactive) | 1.01 (inactive) | 1.56 (inactive) | 0.987 (inactive) | 0.934 (inactive) |
| CC(=O)OC(C)OC(=O)C(C)c1ccc(-c2ccccc2)c(F)c1 (stereo not drawn) [Flurbiprofen axetil] (20 µM) | 1.11 | 1.03 | 0.976 | 0.996 | 1.01 (inactive) | 1.04 (inactive) | 1.07 (inactive) | 1.04 (inactive) | 1 (inactive) | 1.07 (inactive) | 0.987 (inactive) | 1.04 (inactive) |
| CCCCCCCCCCCCCCCCCCCCCC(=O)Nc1ccn([C@@H]2O[C@H](CO)[C@@H](O)[C@@H]2O)c(=O)n1 [Enocitabine] (20 µM) | 0.978 | 0.973 | 0.98 | 0.975 | 1.03 (inactive) | 0.984 (inactive) | 0.913 (inactive) | 1.01 (inactive) | 1.01 (inactive) | 1.01 (inactive) | 1.02 (inactive) | 0.866 (inactive) |
| CCCNC(=O)NS(=O)(=O)c1ccc(Cl)cc1 [Chlorpropamide] (20 µM) | 0.913 | 1.03 | 0.983 | 1.03 | 1.17 (inactive) | 0.956 (inactive) | 1.13 (inactive) | 0.938 (inactive) | 1.03 (inactive) | 0.993 (inactive) | 1.1 (inactive) | 1.31 (active) |
| Cc1cc(/C=C/c2ccc3cc(N(C)C)ccc3[n+]2C)c(C)n1-c1ccccc1 [Pyrvinium pamoate] (20 µM) | 1.21 | 1.12 | 0.958 | 0.853 | 0.936 (inactive) | 0.95 (inactive) | 0.975 (inactive) | 1.22 (inactive) | 1.01 (inactive) | 0.966 (inactive) | 1.02 (inactive) | 1.04 (inactive) |
| CC(c1cc2ccccc2s1)N(O)C(N)=O (stereo not drawn) [Zileuton] (20 µM) | 1.11 | 0.91 | 0.978 | 1.01 | 1.06 (inactive) | 0.987 (inactive) | 1.03 (inactive) | 0.86 (inactive) | 1.01 (inactive) | 1 (inactive) | 0.98 (inactive) | 1.07 (inactive) |
| CC1(C)O[C@@H]2C[C@H]3[C@@H]4CCC5=CC(=O)CC[C@]5(C)[C@@]4(F)[C@@H](O)C[C@]3(C)[C@]2(C(=O)CCl)O1 [Halcinonide] (20 µM) | 1.17 | 1.01 | 1.05 | 1.07 | 0.941 (inactive) | 0.989 (inactive) | 0.963 (inactive) | 0.988 (inactive) | 0.994 (inactive) | 1.02 (inactive) | 1.01 (inactive) | 0.978 (inactive) |
| COC(=O)Nc1nc2cc([S+]([O-])c3ccccc3)ccc2[nH]1 (stereo not drawn) [Oxfendazole] (20 µM) | 0.943 | 1.04 | 1.01 | 0.99 | 1.01 (inactive) | 1.01 (inactive) | 1.04 (inactive) | 0.99 (inactive) | 1.04 (inactive) | 0.981 (inactive) | 1.04 (inactive) | 0.999 (inactive) |
| NCCCC[C@H](N[C@@H](CCc1ccccc1)C(=O)O)C(=O)N1CCC[C@H]1C(=O)O [Lisinopril] (20 µM) | 1.04 | 1.03 | 1.14 | 0.922 | 0.911 (inactive) | 0.958 (inactive) | 0.981 (inactive) | 0.998 (inactive) | 0.988 (inactive) | 1.04 (inactive) | 1.02 (inactive) | 0.943 (inactive) |
| COc1ccccc1OCC(O)CN1CCN(CC(=O)Nc2c(C)cccc2C)CC1 (stereo not drawn) [Ranolazine] (20 µM) | 1.13 | 1.01 | 1.13 | 0.994 | 0.957 (inactive) | 1.03 (inactive) | 1.03 (inactive) | 0.997 (inactive) | 1.01 (inactive) | 1.01 (inactive) | 1.01 (inactive) | 1.06 (inactive) |
| CNC(=O)c1c(I)c(C(=O)NCC(=O)Nc2c(I)c(C(=O)O)c(I)c(C(=O)NCCO)c2I)c(I)c(N(C)C(C)=O)c1I [Ioxaglic acid] (20 µM) | 1.16 | 1.08 | 1.09 | 1.02 | 1.01 (inactive) | 0.978 (inactive) | 1.01 (inactive) | 1.05 (inactive) | 1.06 (inactive) | 1 (inactive) | 1.04 (inactive) | 0.982 (inactive) |
| CCCCCCCC/C=C\CCCCCCCC(N)=O [Oleamide] (20 µM) | 0.884 | 0.989 | 1.01 | 0.968 | 0.969 (inactive) | 1.01 (inactive) | 0.895 (inactive) | 1.02 (inactive) | 1.01 (inactive) | 1.06 (inactive) | 1 (inactive) | 0.862 (inactive) |
| CC(C(=O)O)c1ccc(-c2ccccc2)c(F)c1 (stereo not drawn) [Flurbiprofen] (20 µM) | 0.961 | 1 | 1 | 1.02 | 1.07 (inactive) | 1.02 (inactive) | 0.937 (inactive) | 1.06 (inactive) | 1.03 (inactive) | 1 (inactive) | 1.01 (inactive) | 0.882 (inactive) |
| CN1CCCN(C(c2ccccc2)c2ccc(Cl)cc2)CC1 (stereo not drawn) [Homochlorcyclizine dihydrochloride] (20 µM) | 1.12 | 0.99 | 1 | 0.861 | 0.994 (inactive) | 0.989 (inactive) | 0.918 (inactive) | 1.03 (inactive) | 1.01 (inactive) | 0.885 (inactive) | 1.01 (inactive) | 0.983 (inactive) |
| C[C@]12C=CC(=O)C=C1CC[C@@H]1[C@@H]2C(=O)C[C@@]2(C)[C@H]1CC[C@]2(O)C(=O)CO [Prednisone] (20 µM) | 1.04 | 1.05 | 1.08 | 1.1 | 0.861 (inactive) | 1.04 (inactive) | 1.04 (inactive) | 1.07 (inactive) | 0.941 (inactive) | 1.08 (inactive) | 1.02 (inactive) | 1.02 (inactive) |
| Cc1c(Cl)cccc1Nc1ncccc1C(=O)O [Clonixin lysinate] (20 µM) | 1.13 | 1.07 | 1.02 | 1.43 | 1.01 (inactive) | 0.959 (inactive) | 1.01 (inactive) | 1.1 (inactive) | 1.03 (inactive) | 0.96 (inactive) | 1.04 (inactive) | 1.01 (inactive) |
